Measured values as given in PubChem BioAssay AID1053205 (Broad Institute, 2014).
Potency and affinity values are given separately. Records with an inconclusive call do not appear. The source made the active and inactive calls.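 The calls were made as follows: active = compounds lowering the FRET ratio whose fitted half-maximal concentration is at most twice their top tested dose; inconclusive = flat partial drop between 30 and 70 percent, or bad fit; inactive = the rest.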

molecular target: Voltage-dependent L-type calcium channel subunit alpha-1D (Homo sapiens) (UniProt Q01668); assay: disruptors of CaV1.3 IQ/ICDI domain association – cell-based, HEK293, YFP-IQ/CFP-ICDI FRET, cherry-picks, dose response (AID 1053205); conditions: HEK293 YFP-IQ/CFP-ICDI FRET ratio, 10 min; series mostly up to 35 µM
Sequence (Q01668 whole entry, looked up, the tested form may be a part): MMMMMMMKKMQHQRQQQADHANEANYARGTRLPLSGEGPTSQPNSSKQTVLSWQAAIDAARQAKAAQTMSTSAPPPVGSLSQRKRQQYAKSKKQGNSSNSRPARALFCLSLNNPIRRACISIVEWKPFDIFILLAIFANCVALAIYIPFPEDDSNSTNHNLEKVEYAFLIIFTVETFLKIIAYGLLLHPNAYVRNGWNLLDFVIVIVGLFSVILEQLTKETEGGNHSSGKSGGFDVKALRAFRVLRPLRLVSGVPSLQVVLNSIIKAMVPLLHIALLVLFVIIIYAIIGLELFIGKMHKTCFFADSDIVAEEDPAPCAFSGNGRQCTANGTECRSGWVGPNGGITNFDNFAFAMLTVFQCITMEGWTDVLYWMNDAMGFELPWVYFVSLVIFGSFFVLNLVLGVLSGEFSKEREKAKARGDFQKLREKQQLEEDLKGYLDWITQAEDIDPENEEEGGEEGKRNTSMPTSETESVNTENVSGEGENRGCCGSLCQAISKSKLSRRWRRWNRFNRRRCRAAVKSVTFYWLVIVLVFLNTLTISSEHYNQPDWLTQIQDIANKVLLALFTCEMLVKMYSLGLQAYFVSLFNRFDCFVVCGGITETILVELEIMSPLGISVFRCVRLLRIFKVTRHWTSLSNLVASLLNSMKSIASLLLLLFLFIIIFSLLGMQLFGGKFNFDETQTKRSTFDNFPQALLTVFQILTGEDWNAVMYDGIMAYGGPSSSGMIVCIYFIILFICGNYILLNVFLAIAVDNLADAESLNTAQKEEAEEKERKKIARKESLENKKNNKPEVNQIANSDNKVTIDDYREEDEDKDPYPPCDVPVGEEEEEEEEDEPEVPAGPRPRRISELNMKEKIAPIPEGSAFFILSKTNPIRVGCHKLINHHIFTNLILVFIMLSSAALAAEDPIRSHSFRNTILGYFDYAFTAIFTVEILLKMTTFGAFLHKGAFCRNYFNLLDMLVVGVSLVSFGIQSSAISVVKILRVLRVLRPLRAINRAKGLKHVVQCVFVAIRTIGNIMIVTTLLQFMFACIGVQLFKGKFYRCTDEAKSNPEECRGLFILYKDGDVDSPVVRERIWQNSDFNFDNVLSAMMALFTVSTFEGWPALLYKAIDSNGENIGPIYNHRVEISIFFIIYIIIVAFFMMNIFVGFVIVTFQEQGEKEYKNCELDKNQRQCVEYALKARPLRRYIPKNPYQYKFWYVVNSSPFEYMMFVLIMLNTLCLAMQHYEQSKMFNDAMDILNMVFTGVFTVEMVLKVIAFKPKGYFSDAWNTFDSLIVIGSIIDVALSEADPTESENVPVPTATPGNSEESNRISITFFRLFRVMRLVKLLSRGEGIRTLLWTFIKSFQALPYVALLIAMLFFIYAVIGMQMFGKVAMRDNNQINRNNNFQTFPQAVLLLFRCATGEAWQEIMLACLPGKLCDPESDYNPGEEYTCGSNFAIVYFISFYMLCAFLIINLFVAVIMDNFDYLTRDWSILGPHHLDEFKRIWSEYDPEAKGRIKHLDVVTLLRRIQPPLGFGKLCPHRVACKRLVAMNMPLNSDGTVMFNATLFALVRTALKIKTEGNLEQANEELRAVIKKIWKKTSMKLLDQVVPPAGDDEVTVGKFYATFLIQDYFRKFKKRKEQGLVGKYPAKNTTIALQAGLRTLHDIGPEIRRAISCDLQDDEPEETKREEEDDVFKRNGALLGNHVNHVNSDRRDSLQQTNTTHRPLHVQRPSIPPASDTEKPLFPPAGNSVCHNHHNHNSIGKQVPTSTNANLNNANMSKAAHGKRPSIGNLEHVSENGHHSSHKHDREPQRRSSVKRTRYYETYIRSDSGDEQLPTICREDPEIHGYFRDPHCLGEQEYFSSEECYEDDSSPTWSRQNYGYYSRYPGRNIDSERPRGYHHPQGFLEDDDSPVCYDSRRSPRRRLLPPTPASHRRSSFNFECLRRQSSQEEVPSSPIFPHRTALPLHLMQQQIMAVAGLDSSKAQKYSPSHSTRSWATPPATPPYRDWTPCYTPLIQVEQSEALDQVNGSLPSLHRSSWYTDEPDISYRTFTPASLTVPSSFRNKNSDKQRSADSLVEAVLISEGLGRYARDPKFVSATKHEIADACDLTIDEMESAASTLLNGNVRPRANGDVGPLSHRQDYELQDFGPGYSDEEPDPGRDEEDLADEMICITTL

outcome, inactive:
N#Cc1c2ccc(OCC(N)=O)cc2n2ccccc12, CC1CCN(C(=O)COc2cccc3c2CCN(Cc2ccccc2)C3=O)CC1, CCCN1CCN(C(=O)c2ccc(CS(=O)c3ccc(Br)cc3)o2)CC1 (centres undefined), C[C@H](NC(=O)c1nc[nH]c1C(=O)N[C@@H](Cc1ccccc1)C(=O)OC(C)(C)C)C(=O)OCc1ccccc1, Nc1ccc2nc(-c3ccccc3)cnc2c1, CCCCCCSc1cc(-c2nc3cc(C)ccn3c2NCCCC)ccc1OC, CN(C)/C=C/C(=O)c1c(F)cccc1F, CCc1cccc(C)c1NC(=S)NCc1ccc2c(c1)cc(C)n2C, c1ccc(-c2cn3nc4c(nc3n2)CCCC4)cc1, Cc1cc2cc(CNC(=O)c3ccco3)ccc2n1C, Cn1cccc1/C=N/NC(=O)c1sc2cc(Cl)ccc2c1Cl, N#Cc1ccc(/C=C\c2nccc3c2[nH]c2ccccc23)cc1, CC/C(C)=N\Nc1nc(-c2cc3cc(OC)ccc3oc2=O)cs1, CNC(=O)c1ccc(NC(=O)c2cccc(C(F)(F)F)c2)cc1, COCCNC(=S)N/N=C/c1ccc(-c2ccc([N+](=O)[O-])cc2)o1, CCOC(=O)C(NC(=O)c1ccccc1)(OCC1(CC)COC1)C(F)(F)F (centres undefined), CC(C)(C)c1csc(N/N=C/c2ccc(O)cc2)n1, CN(C)CCOCCOc1ccc(Cl)c2ccccc12, Cc1c(C(=O)NCc2ccc(Cl)c(Cl)c2)sc(=O)n1Cc1cccc(F)c1
